Compound activity: PubChem BioAssay, National Center for Advancing Translational Sciences (NCATS)
Sampled rows, rich in hits. Any-hit rate of the full collection: about 9.9%.
ALDH1A1 block = inhibitors of human aldehyde dehydrogenase 1A1; Potency, µM (doses to about 75.3 µM), most hits filed as inhibitors; Purified ALDH1A1, NADH fluorescence, propionaldehyde substrate; P00352; actives 7.3% (n = 220,000); active means well fitted inhibition curve with a large enough effect, not every such curve was filed as active; inconclusive means small, poorly fitted or top-dose-only effect, or another doubt; inactive means no such curve, though single readings can be large or run the other way
Tau fluor cs = counter-screen for tau fibril formation inhibitors. Potency, µM (highest dose often 57.7 µM). AID 1463. actives 0.93% (n = 280,000). tau K18 P301L Alexa594 fluorescence, heparin fibrillization; further: nearly all actives have a fitted effect of over 55% in size
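Human tau K18 P301L (15 uM unlabeled, 0.24 uM Alexa 594-labeled) in 100 mM sodium acetate pH 7 with 20 uM heparin, 6 hr at 37 C. ThT 30 uM added, 1 hr ambient; Alexa 594 FP and total fluorescence read at 555/632 nm.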
Tau ThT inhib = inhibitors of human tau fibril formation, thioflavin T binding; P10636; recombinant tau K18 P301L (four-repeat tau fragment), heparin-induced fibrillization, ThT fluorescence; Potency, µM (doses to about 57.4 µM), most hits filed as inhibitors; actives 2.1% (n = 270,000); further: nearly all actives have a fitted effect of over 55% in size
Target sequence (P10636 561-689 P618L limits assumed): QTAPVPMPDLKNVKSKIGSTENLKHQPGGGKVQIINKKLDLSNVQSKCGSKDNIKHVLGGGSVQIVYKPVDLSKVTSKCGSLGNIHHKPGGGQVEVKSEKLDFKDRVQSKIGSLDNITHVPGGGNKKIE
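Recombinant human tau K18 fragment […] carrying P301L, 15 uM unlabeled plus 0.24 uM Alexa 594-labeled, was fibrillized with 20 uM heparin in 100 mM sodium acetate pH 7 for 6 hr at 37 C; 30 uM ThT fluorescence read after 1 hr.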
HPGD inh = blocks human HPGD enzyme activity. Potency, µM, most hits filed as inhibitors. P15428. actives 4.3% (n = 150,000). purified HPGD, NADH fluorescence kinetic, PGE2 substrate; active means well fitted inhibition curve with a large enough effect, not every such curve was filed as active; inconclusive means small, poorly fitted or top-dose-only effect, or another doubt; inactive means no such curve, though single readings can be large or run the other way
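20 nM HPGD preincubated 15 min at room temperature with compound in 50 mM Tris-HCl pH 8, 0.01% Tween 20. Started with 1 mM NAD+ and 30 uM prostaglandin E2; NADH fluorescence (360/450 nm) read 5 times over 30-s intervals, last minus first.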
JMJD2E inh = blocks human JMJD2E demethylase activity | B2RXH2 | JMJD2E catalytic domain, FDH-coupled NADH fluorescence (FDH is formaldehyde dehydrogenase) | Potency, µM (doses to about 57.1 µM), actives largely listed as inhibitors | actives 1.6% (n = 230,000); active means well fitted inhibition curve with a large enough effect, not every such curve was filed as active; inconclusive means small, poorly fitted or top-dose-only effect, or another doubt; inactive means no such curve, though single readings can be large or run the other way; further: nearly all actives have a fitted effect of over 50% in size
Target sequence (B2RXH2 1-337 limits assumed): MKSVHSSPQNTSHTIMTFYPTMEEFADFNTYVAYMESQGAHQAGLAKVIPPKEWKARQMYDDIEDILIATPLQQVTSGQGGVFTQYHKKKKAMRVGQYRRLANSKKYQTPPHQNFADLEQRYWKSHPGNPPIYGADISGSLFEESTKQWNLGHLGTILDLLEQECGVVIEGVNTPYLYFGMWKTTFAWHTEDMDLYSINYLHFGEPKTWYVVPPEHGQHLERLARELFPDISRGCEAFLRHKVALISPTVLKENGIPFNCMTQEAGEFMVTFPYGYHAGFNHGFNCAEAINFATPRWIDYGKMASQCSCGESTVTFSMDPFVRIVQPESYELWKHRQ
Tau FP inhib = inhibitors of human tau fibril formation; actives 0.39% (n = 280,000); Potency, µM (series often up to 57.7 µM), hits mostly inhibitors; K18 P301L tau heparin fibrillization, Alexa594 FP, 6 h; further: nearly all actives have a fitted effect of over 55% in size
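Compound effects on tau fibrillization are measured by Alexa 594 fluorescence polarization (ex 555, em 632 nm). K18 P301L tau is used at 15 uM with 0.24 uM labeled tracer, and 20 uM heparin induces aggregation over 6 hr at 37 C.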
Numbers stand for hits; . = inactive; ? = inconclusive; / = no result shown; [ ] = remark or other dose. Unless noted, the call rests on the fitted dose curve; in most records, active means well fitted curve in the direction sought with a large enough effect; inconclusive means small, poorly fitted or top-dose-only effect, or another doubt; inactive means no such curve, though single readings can be large; an effect the other way counts as inactive or inconclusive.

SMILES	ALDH1A1 block	Tau fluor cs	Tau ThT inhib	HPGD inh	JMJD2E inh	Tau FP inhib
O=C(N=Nc1c(O)n(Cc2ccccc2)c2ccccc12)c1cc2ccccc2cc1O	.	.	13µM	.	.	?
O=[N+]([O-])c1ccc(Cl)c2c1C1C=CCC1C(c1ccccn1)N2 (centres undefined)	?	?	25.1µM	/	.	?
CCN1CCN(C(=O)c2ccc3c(c2)N(Cc2cc(C)ccc2C)C(=O)c2ccccc2S3(=O)=O)CC1	/	.	.	/	/	.
O=c1c2ccccc2nc(-c2ccccc2)n1CCN1CCOCC1	12.6µM	.	.	.	.	.
CCCn1c(=O)[nH]c(=O)c2c(C(=O)OCC)cc(-c3cccs3)nc21	?	.	.	/	?	.
O=C(CSc1nnc(SCc2ccccc2)s1)N/N=C/C=C\c1ccco1	17.8µM	.	?	15.8µM	?	.
CCN(CC)CCNC(=O)c1ccc(NC(=O)c2cn(-c3ccccc3)nc2-c2cccs2)cc1	?	?	.	/	?	10µM
COc1ccccc1NC(=O)CN1CCN(CC(=O)Nc2ccc3c(c2)OCO3)CC1	11µM	.	.	.	.	.
CCOC(=O)c1ccc(S(=O)(=O)Nc2cc(C(=O)O)ccc2Cl)cc1	3.16µM	.	.	/	?	.
CCc1ccc(NS(=O)(=O)c2cccc3nonc23)cc1	.	.	.	/	.	.
CCc1nnc(N/N=C/c2ccc(N3CCC(C)CC3)c([N+](=O)[O-])c2)n1N	22.4µM	?	12.6µM	.	?	.
COc1ccc(NC(=S)Nc2nc(CC(=O)Nc3ccccc3OC)cs2)cc1	?	12.6µM[quencher]	.	.	.	.
Cc1nn(C)c2c1c(-c1ccccc1)cc(=O)n2CC(=O)NC(C)c1ccccc1 (centres undefined)	/	.	?	/	/	.
O=C(Nc1cccc(Cl)c1N1CCCCC1)c1ccc(N2CCOCC2)c([N+](=O)[O-])c1	.	.	.	.	.	.
COc1cccc(/C=N/NC(=O)CC2C(=O)NN=C2C)c1O (centres undefined)	.	.	.	.	8.91µM	.
O=[N+]([O-])c1ccc(N2CCN(S(=O)(=O)c3ccc(Cl)cc3)CC2)cc1NCC1CCCO1 (centres undefined)	.	.	.	.	.	.
O=C(O)c1ccccc1NS(=O)(=O)c1cccc2ccccc12	.	/	/	.	/	/
CC(C)CCN1C(=O)c2ccccc2C1C(=O)NCc1cccnc1 (centres undefined)	.	.	.	.	.	.
CC1(C)CC(=O)C(c2c[nH]c3ccccc23)C(=O)C1	20µM	.	?	/	.	.
Cc1nc(SCC(=O)c2ccc(Cl)s2)c2oc3ccccc3c2n1	?	.	.	2.24µM	.	.
CC(C)N1CCc2c(sc(NC(=O)CCc3ccccc3)c2C(N)=O)C1	?	.	.	/	.	.
O=C(CN1c2ccccc2Sc2ccccc21)NNC(=O)Nc1ccc(Cl)c(Cl)c1	/	5µM[quencher]	?	/	.	?
COc1cc(CNc2ccc(O)cc2)cc(Br)c1OCc1ccccc1F	22µM	13µM[quencher]	25µM	.	.	?
O=C(N/N=C/c1c[nH]c2ccc(Br)cc12)c1ccn(Cc2ccc(Cl)cc2)n1	.	11.2µM[quencher]	?	.	.	.
S=C(NCCSCc1ccc(Cl)cc1Cl)Nc1ccccc1	.	?	.	.	.	?
SMILES	ALDH1A1 block	Tau fluor cs	Tau ThT inhib	HPGD inh	JMJD2E inh	Tau FP inhib
Cc1noc(NS(=O)(=O)c2ccc(NC(=O)CSc3nc4c(cc3C#N)CCCCC4)cc2)c1C	.	.	?	28µM	.	.
COc1ccccc1OCCCCOc1ccccc1C(C)=O	.	.	.	.	.	.
Cc1cccc(C(=O)N[C@H](C(=O)Nc2ccc(S(=O)(=O)NC3=NCCCCC3)cc2)C(C)C)c1	20µM	.	.	/	.	.
O=C(NCc1ccc2c(c1)OCO2)C1COc2ccccc2O1 (centres undefined)	.	.	.	4.47µM	.	.
O=C(Nc1ccc(CN2CCOCC2)cc1)c1ccc(N2CCCC2)c([N+](=O)[O-])c1	11µM	.	?	/	.	.
COC(=O)c1c(NC(=O)Cc2cccs2)sc(C)c1C	?	.	.	.	?	.
COC(=O)c1cnn2c(C)c(Cc3cccc(F)c3)c(C)nc12	?	.	.	?	3.55µM	.
C(=N\Nc1nc2ccccc2[nH]1)/c1ccc2c(c1)OCO2	.	?	7.9µM	/	.	.
O=c1nc(/C=C/c2cc([N+](=O)[O-])ccc2Cl)cc(C(F)(F)F)[nH]1	?	?	?	3.2µM	.	.
O=C(Nc1ccc2c(c1)CCC2)C1CCCN(c2ncccn2)C1 (centres undefined)	.	.	.	.	.	.
CN1CCc2nc3sc(C(=O)Nc4cccc(C#N)c4)c(N)c3cc2C1	/	?	13µM	/	/	.
COc1ccccc1OC(C)C(=O)N1CCN(CCc2ccccn2)CC1 (centres undefined)	/	.	.	/	/	.
COc1cc(C(=O)NCc2ccccc2)cc(Br)c1OC	.	.	.	22µM	.	.
Cn1c(CCNC(=O)c2ccco2)nc2cc(NS(=O)(=O)c3ccccc3)ccc21	20µM	.	.	.	.	.
CCOC(=O)/C(C#N)=C/c1cc2ccccc2nc1N1CCCCC1	19µM	.	?	/	.	.
CN(C)c1ccc(C(=S)N2CCN(C(=S)Nc3cccc4ccccc34)CC2)cc1	15.8µM	.	.	/	.	.
CCOC(=O)NNc1ccc2nonc2c1[N+](=O)[O-]	18µM	.	13µM	/	6.3µM	?
O=C(CCn1c(=O)c2ccccc2n(Cc2cccc([N+](=O)[O-])c2)c1=O)N1CCc2ccccc2C1	?	.	.	16µM	.	.
O=C(c1cc(-c2cccnc2)nc2ccc(Br)cc12)N1CCN(c2ncccn2)CC1	.	.	.	16µM	.	.
CC(C)Oc1ccc(NC(=O)Oc2ccccc2)cc1	?	.	.	.	.	.
COC(=O)c1ccc(NC(=S)NC(=O)c2cc(-c3ccccc3)nc3ccccc23)cc1	11µM	.	?	.	.	.
CCN(CC)C(=O)Cn1c(=O)n(-c2ccc(Cl)c(Cl)c2)c(=O)c2c(C)c(C(=O)N(CC)CC)sc21	/	.	.	/	/	.
CCN(CC)S(=O)(=O)c1ccc(N2CCOCC2)c(NC(=O)Cc2cccc3ccccc23)c1	?	.	.	.	?	.
COc1ccc(NC(=O)C2CSC(C)(C)N2C=O)cc1 (centres undefined)	.	.	.	/	.	.
O=C(Nc1cccc(S(=O)(=O)N2CCOCC2)c1)c1ccc2c(=O)n3c(nc2c1)CCCCC3	5.6µM	.	.	/	.	.
COc1cc(CNCc2ccncc2)cc(Br)c1OCc1ccccc1F	.	.	.	.	.	.
